A selection: hits, their analogues and other compounds. The true share with any hit is near 19%.
TDP1 inh = inhibitors of human tyrosyl-DNA phosphodiesterase TDP1 | Q9NUW8 | recombinant TDP1, AlphaScreen DNA substrate cleavage | Potency, µM (series often up to 130 µM), actives largely listed as inhibitors | 350,000 compounds, 0.28% hits | AID 485290; note: nearly all actives have a fitted effect of over 40% in size
Target sequence (Q9NUW8 whole entry, looked up): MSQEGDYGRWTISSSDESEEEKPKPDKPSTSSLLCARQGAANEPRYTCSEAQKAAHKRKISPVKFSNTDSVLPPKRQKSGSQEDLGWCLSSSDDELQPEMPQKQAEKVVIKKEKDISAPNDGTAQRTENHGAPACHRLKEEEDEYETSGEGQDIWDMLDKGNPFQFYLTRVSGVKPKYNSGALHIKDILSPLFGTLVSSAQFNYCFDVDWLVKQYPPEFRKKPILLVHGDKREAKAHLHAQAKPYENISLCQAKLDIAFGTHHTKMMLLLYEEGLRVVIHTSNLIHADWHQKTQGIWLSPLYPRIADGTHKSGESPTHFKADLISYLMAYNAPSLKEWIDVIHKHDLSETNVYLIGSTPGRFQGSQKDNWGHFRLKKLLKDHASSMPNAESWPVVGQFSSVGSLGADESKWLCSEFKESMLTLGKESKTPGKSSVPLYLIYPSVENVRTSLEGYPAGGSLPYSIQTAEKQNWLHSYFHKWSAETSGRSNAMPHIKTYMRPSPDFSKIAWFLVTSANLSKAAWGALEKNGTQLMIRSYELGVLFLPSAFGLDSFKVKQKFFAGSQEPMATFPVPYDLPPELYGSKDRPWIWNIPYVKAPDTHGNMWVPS
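Compounds were preincubated with Tdp1 (1 nM final) for 15 min at room temperature before substrate (15 nM final) started a 5 min reaction; beads (10 ug/ml final) were then added for 10 min before AlphaScreen detection.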
DT40 TDP1 no CPT = qHTS for Inhibitors of human tyrosyl-DNA phosphodiesterase 1 (TDP1): qHTS in cells in absence of CPT. 420,000 compounds, 15% hits. DT40 Tdp1-/- hTDP1 cells, no CPT, ATP luminescence, 48 h. Potency, µM (highest dose often 46.2 µM), hits mostly inhibitors; note: nearly all actives have a fitted effect of over 55% in size
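No-CPT arm: Tdp1-/-;hTDP1 DT40 cells (400/well) plus compounds, incubated ≥48 hr at 37 °C. Readout CellTiter-Glo luminescence.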
RORg inh = blocks mouse ROR gamma transcriptional activity. AID 2551. Drosophila S2 Gal4-RORgamma UAS-luciferase reporter, 20 h. Potency, µM (top dose mostly 53.6 µM), actives largely listed as inhibitors. 310,000 compounds, 5.4% hits; note: nearly all actives have a fitted effect of over 60% in size
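ROR gamma transcriptional activity was tracked as Gal4-UAS luciferase output in stably transfected Drosophila Schneider cells, with compound added 1 hr before 700 uM copper sulfate induction and a 20 hr ambient-temperature incubation.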
TDP1 cell CPT = DT40-hTDP1 cell growth loss with CPT | chicken DT40 Tdp1-/-;hTDP1 cells + 20 nM CPT, ATP luminescence, 48 h | 420,000 compounds, 12% hits | AID 686979 | Potency, µM (series often up to 46.2 µM), most hits filed as inhibitors; note: nearly all actives have a fitted effect of over 55% in size
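Cell growth measured by CellTiter-Glo luminescence after a minimum 48 h, 37 C compound exposure with 20 nM CPT in Tdp1-knockout DT40 cells stably expressing hTDP1, seeded 400/well; qHTS titration format.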
Gal4-VP16 FLuc = counter-screen for ROR gamma inhibitors: Gal4-VP16 reporter; Drosophila S2 Gal4-VP16 UAS-luciferase, luminescence, 20 h; 310,000 compounds, 3.5% hits; Potency, µM (highest dose often 53.6 µM), hits mostly inhibitors;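 note: Gal4-VP16 expression switched on by copper sulfate through the metallothionein promoter; nearly all actives have a fitted effect of over 50% in size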
Hits are given with their value; n = inactive; u = inconclusive; x = not tested or not shown; [ ] = another dose, or the depositor's remark. Calls come from the whole dose curve; as a rule, active = well fitted curve in the direction sought with a large enough effect; inconclusive = small, poorly fitted or top-dose-only effect, or another doubt; inactive = no such curve, though single readings can be large; an effect the other way counts as inactive or inconclusive.

SMILES	TDP1 inh	DT40 TDP1 no CPT	RORg inh	TDP1 cell CPT	Gal4-VP16 FLuc
COc1ccc(NC(=O)COc2ccc(S(=O)(=O)N3CCOCC3)cc2C)cc1OC	n[0.0935 µM]	u	n	n	n
COc1ccccc1NS(=O)(=O)c1ccc2oc(SCc3ccc(F)cc3)nc2c1	n	16.4µM	u	16.4µM	u
CCCn1nc(NC(=O)c2cccs2)c2cc3cc(OC)ccc3nc21	x	12µM	n	13µM	n
O=C(Nc1ccc(Cl)c(Cl)c1)Nc1ccc(N2CCCC2)c(S(=O)(=O)Nc2ccccc2Cl)c1	n	4.11µM	n	3.26µM	u
CCOc1ccc(-n2c(=S)sc3c(=O)[nH]c(SCC(=O)C(C)(C)C)nc32)cc1	n	18.4µM	n	25.9µM	n
CC1=C(C(=O)N2CCOCC2)CC(CC(=O)NC2CC2)C(=O)N1CCC1=CCCCC1 (centres undefined)	x	n	x	n	x
COc1ccc(C2Nc3ccccc3C(=O)N2Cc2ccncc2)cc1COc1ccc(NC(C)=O)cc1 (centres undefined)	n	x	x	x	x
COc1ccccc1C1CN=NC12CCCc1ccccc1C2=O (centres undefined)	n	u	n	u	n
Cc1onc(-c2ccccc2)c1C(=O)Nc1ccon1	n	n	n	n	n
COc1ccc(-c2nc(CS(=O)(=O)CC(=O)NC3CCC(C)CC3)c(C)o2)cc1 (centres undefined)	n	n	n	u	u
COc1ccccc1CN1C(=O)CN(C2CCCCCC2)C(=O)C1c1ccc(C)cc1 (centres undefined)	n	21µM	x	16µM	x
CN(C)C1=NC[C@H](Cc2ccccc2)N1CCCC1CCCC1	x	21µM	x	16µM	x
CCCOc1ccc(-c2csc(N)n2)cc1[N+](=O)[O-]	n	10µM	u	15µM	n
CCCn1nc(NC(=O)c2cccs2)c2cc3ccc(C)cc3nc21	x	u	n	u	n
Cc1ccc(-c2csc(=Nc3ccc(F)cc3)n2Cc2ccc3c(c2)OCO3)cc1C	n	14.6µM	x	18.4µM	x
Clc1ccc(CNc2ncnc3[nH]ncc23)c(Cl)c1	x	16.4µM	x	u	x
COc1cccc(CC(=O)Nc2ccc3c(c2)OC2(CCCC2)O3)c1	n	u	x	18µM	x
Cc1ccc(S(=O)(=O)NCC(=O)NCC(=O)N2CCC(C)CC2)cc1	x	n	n	n	n
CN1C(=O)c2ccccc2Sc2ccc(NC(=O)N3CCN(c4cccc(Cl)c4)CC3)cc21	n	5.17µM	x	7.31µM	x
C/C(=N\Nc1nc(C)cc(=O)[nH]1)C1CC1	n	n	u	n	n
Clc1ccccc1Nc1ncnc2c1nc1n2CCCCC1	n	u	x	8.2µM	x
Cc1cccc(CN2CCc3c(OCC(=O)NCc4ccco4)cccc3C2=O)c1	n	u	u	u	n
COC(=O)c1ccc(/C=C2/SC(=S)N(CCCC(=O)Nc3ccccn3)C2=O)cc1	n	21µM	1.1µM	21µM	1.8µM
O=C(O)/C=C/c1ccc(S(=O)(=O)Nc2ccc3[nH]c(=O)[nH]c3c2)cc1	n	n	n	n	n
CC(C)(C)NS(=O)(=O)c1ccc(N2C(=O)c3ccccc3C2=O)cc1	n	n	n	n	n
NC(=S)N/N=C1\CCOc2ccc(F)cc21	n	16µM	5µM	u	22µM
COc1ccc(C(=O)COc2ccc(C)cc2NC(C)=O)cc1	n	21µM	u	u	n
COc1ccc(OC)c(/C=N\NC(=O)CSc2nnc(CCCc3ccc(OC)c(C)c3)o2)c1	n	u	u	n	n
CCCOc1ccc(F)cc1-c1cc(C(=O)NCc2cccc(C(F)(F)F)c2)[nH]n1	x	18.4µM	x	20.6µM	x
[O-][n+]1c2ccccc2cc2ccccc21	n	9.2µM	x	u	x

High-throughput results from PubChem.
